According to ChEMBL document CHEMBL1961873, “Compounds: GSK PKIS; Assays: Nanosyn kinase panel” (2012):

Experiments:
[1] = target: MAP/microtubule affinity-regulating kinase 3 (Homo sapiens) (UniProt P27448); details: at 1 µM;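 note: reported values are averaged percent inhibition of MARK3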
[2] = target: T1, MAP/microtubule affinity-regulating kinase 4 (Homo sapiens) (UniProt Q96L34); details: at 0.1 µM
T1 sequence (whole entry): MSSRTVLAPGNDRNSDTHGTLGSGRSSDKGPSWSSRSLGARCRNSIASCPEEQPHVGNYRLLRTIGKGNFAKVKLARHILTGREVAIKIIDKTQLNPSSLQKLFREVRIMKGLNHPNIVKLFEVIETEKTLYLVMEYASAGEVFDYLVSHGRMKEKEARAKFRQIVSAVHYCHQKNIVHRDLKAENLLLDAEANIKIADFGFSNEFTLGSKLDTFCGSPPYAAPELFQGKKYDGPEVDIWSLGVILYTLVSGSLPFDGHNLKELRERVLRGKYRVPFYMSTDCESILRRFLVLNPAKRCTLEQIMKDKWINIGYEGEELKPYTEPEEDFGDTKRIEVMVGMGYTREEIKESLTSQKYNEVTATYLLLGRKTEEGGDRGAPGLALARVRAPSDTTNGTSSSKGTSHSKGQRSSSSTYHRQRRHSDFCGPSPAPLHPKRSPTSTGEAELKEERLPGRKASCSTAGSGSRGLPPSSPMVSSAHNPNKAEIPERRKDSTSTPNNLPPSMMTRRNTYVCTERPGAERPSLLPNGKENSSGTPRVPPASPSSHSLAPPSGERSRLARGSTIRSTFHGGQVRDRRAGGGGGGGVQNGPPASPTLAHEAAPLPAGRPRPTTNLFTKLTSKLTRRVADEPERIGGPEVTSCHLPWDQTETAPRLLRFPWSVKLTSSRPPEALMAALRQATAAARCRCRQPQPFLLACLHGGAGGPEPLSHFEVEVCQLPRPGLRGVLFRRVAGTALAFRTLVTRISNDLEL

[3] = target: T1, MAP/microtubule affinity-regulating kinase 4 (Homo sapiens); details: at 1 µM
[4] = target: Maternal embryonic leucine zipper kinase (Homo sapiens) (UniProt Q14680); details: at 0.1 µM
Maternal embryonic leucine zipper kinase (Homo sapiens), sequence (Q14680 whole entry, looked up): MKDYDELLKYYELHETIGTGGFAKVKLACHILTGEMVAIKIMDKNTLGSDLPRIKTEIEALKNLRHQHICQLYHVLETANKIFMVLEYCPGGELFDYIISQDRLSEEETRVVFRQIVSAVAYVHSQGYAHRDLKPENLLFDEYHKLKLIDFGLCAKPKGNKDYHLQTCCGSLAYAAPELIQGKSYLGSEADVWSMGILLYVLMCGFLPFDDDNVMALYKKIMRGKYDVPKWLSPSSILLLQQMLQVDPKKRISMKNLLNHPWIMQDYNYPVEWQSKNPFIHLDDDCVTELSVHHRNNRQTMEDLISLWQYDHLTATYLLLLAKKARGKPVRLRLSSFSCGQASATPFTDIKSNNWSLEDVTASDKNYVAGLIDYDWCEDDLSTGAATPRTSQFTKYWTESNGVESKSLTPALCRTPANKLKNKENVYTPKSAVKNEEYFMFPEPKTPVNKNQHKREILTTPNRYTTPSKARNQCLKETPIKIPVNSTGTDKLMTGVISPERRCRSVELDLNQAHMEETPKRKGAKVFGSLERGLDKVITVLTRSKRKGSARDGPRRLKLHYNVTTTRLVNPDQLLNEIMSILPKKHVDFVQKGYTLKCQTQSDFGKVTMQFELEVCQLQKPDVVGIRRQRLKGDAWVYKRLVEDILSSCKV

[5] = target: Maternal embryonic leucine zipper kinase (Homo sapiens) (UniProt Q14680); details: at 1 µM
[6] = target: MAP kinase-interacting serine/threonine-protein kinase 1 (Homo sapiens) (UniProt Q9BUB5); details: at 0.1 µM
MAP kinase-interacting serine/threonine-protein kinase 1 (Homo sapiens), sequence (Q9BUB5 whole entry, looked up): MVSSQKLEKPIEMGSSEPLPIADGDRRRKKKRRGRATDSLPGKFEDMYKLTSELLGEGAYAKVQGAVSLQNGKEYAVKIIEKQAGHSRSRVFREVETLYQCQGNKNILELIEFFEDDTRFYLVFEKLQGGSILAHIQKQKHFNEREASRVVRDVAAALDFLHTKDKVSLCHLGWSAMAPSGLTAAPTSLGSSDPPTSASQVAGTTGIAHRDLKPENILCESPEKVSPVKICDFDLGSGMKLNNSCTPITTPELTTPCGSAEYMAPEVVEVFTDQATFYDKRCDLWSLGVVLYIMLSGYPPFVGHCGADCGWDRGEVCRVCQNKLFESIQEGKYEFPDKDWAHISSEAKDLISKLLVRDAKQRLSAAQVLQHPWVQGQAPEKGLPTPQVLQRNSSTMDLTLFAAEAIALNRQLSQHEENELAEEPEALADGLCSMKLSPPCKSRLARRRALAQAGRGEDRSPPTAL

[7] = target: MAP kinase-interacting serine/threonine-protein kinase 1 (Homo sapiens) (UniProt Q9BUB5); details: at 1 µM
[8] = target: MAP kinase-interacting serine/threonine-protein kinase 2 (Homo sapiens) (UniProt Q9HBH9); details: at 0.1 µM
MAP kinase-interacting serine/threonine-protein kinase 2 (Homo sapiens), sequence (Q9HBH9 whole entry, looked up): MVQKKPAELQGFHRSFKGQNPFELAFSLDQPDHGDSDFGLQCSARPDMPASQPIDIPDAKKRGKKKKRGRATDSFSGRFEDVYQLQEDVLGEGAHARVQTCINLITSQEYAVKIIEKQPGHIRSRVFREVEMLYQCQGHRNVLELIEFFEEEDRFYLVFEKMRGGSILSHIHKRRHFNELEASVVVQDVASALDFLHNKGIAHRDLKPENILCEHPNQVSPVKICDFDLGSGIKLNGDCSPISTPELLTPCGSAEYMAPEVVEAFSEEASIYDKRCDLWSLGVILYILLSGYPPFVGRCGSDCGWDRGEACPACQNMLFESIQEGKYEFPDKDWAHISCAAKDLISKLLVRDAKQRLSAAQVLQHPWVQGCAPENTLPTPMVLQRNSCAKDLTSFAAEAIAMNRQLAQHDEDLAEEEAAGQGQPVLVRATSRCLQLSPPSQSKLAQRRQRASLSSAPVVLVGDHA

[9] = target: MAP kinase-interacting serine/threonine-protein kinase 2 (Homo sapiens) (UniProt Q9HBH9); details: at 1 µM
[10] = target: Serine/threonine-protein kinase MARK2 (Homo sapiens) (UniProt Q7KZI7); details: at 0.1 µM;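 note: mean percent inhibition of PAR-1Balpha kinase activity, reported from the GSK PKIS screen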
Serine/threonine-protein kinase MARK2 (Homo sapiens), sequence (Q7KZI7 whole entry): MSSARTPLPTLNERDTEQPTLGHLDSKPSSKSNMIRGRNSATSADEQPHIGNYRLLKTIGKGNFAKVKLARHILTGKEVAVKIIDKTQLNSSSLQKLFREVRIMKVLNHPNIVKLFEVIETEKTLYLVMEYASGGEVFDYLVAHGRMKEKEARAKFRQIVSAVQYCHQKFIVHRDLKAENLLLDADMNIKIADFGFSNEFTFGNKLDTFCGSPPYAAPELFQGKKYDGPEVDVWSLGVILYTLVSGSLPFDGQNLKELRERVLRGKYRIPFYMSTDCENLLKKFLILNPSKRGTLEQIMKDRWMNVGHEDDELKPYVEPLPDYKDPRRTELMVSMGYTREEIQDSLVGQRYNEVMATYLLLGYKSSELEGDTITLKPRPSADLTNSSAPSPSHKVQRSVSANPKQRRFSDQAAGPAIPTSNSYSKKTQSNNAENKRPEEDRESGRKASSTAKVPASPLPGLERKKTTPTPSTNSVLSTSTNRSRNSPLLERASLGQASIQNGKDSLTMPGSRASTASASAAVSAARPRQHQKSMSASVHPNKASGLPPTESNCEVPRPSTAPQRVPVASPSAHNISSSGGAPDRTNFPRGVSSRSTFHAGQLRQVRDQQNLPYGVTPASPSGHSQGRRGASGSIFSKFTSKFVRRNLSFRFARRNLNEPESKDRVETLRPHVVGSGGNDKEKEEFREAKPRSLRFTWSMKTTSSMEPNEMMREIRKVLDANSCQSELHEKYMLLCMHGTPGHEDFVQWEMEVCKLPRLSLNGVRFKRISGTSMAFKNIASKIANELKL

MAP/microtubule affinity-regulating kinase 3 (Homo sapiens), sequence (P27448 whole entry, looked up): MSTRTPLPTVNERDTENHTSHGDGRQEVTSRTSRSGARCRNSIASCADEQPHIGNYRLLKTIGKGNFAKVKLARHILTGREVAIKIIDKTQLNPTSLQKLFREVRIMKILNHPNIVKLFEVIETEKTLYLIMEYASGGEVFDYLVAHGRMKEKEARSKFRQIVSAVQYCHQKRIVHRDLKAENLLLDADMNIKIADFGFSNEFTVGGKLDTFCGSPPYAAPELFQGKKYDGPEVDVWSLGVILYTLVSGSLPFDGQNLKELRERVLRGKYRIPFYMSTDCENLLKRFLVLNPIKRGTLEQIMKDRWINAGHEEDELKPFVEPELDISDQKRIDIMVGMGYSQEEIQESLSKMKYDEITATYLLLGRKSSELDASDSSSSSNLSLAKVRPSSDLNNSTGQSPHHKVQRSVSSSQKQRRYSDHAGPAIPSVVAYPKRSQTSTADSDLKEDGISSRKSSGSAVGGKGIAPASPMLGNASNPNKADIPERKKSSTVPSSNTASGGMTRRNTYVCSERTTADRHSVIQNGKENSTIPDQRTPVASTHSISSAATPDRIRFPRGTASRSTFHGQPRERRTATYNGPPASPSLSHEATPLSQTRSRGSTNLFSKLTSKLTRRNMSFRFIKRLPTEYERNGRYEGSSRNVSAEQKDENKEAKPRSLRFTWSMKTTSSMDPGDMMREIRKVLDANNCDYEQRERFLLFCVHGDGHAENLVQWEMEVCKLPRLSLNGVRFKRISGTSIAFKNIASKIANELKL

Row | SMILES | inhibition [1] [%] | inhibition [2] [%] | inhibition [3] [%] | inhibition [4] [%] | inhibition [5] [%] | inhibition [6] [%] | inhibition [7] [%] | inhibition [8] [%] | inhibition [9] [%] | inhibition [10] [%]
1 | O=C(Nc1ccc(Oc2ccc3[nH]c(NC(=O)c4ccco4)nc3c2)cc1)Nc1cc(C(F)(F)F)ccc1F | -0.23 | 0.1 | 2.11 | 0.54 | 8.57 | 3.42 | 28.4 | 2.04 | 37.3 | -0.8
2 | Cc1ccc(O)cc1Nc1ccnc2ccc(S(C)(=O)=O)cc12 | 4.85 | 2.23 | 1.71 | 4.23 | 9.23 | 3.85 | 12.2 | 1.97 | 9.18 | 2.65
3 | CN(c1ccc(NC(=O)Nc2ccc(OC(F)(F)F)cc2)cc1)c1ccnc(Nc2cccc(S(N)(=O)=O)c2)n1 | -0.68 | 0.65 | 1.56 | 0.77 | -2.07 | 29.2 | 73.3 | 20.5 | 67.3 | -1.1
4 | O=C1Nc2ccc(-c3cccnc3)cc2C1=Cc1cc(Br)c(O)c(Br)c1 | 6.43 | 1.85 | 3.53 | 3.77 | 10.4 | 2.71 | 12.7 | 6.02 | 36 | 1.17
5 | CCOc1nccc2c1nc(-c1nonc1N)n2CC | 9.66 | 1.03 | 5.45 | 3.16 | 5.63 | 3.48 | 9.35 | 3.06 | 6.16 | 1.34
6 | Cc1cc(-c2ccccn2)cc(C)c1/C=C/c1cncc(-c2nn[nH]n2)c1 | 7.09 | 2.52 | 3.91 | 4.28 | 9.19 | 2.08 | 3.07 | 0.76 | 2.73 | 1.02
7 | CCCN1CCCC(c2ccc(Nc3nc(Nc4cc(F)ccc4C(N)=O)c4cc[nH]c4n3)c(OC)c2)C1 (stereo not given) | 68.3 | 7.3 | 40.7 | 24 | 75.2 | 3.82 | 5.92 | 1.87 | 2.51 | 6.68
8 | COc1cccc(-n2ncc3c(N/N=C/c4ccc(S(C)(=O)=O)cc4)ncnc32)c1 | 4.26 | 1.03 | 3.52 | 3.61 | 4.85 | 23.2 | 34.2 | 16.7 | 23.9 | 0.16
9 | COC(=O)Nc1nc2cc(Oc3ccc(NC(=O)Nc4cccc(Br)c4)cc3)ccc2[nH]1 | 1.7 | 0.25 | 1.17 | 2.93 | 4.7 | 4.77 | 8.85 | 1.96 | 4.55 | -0.39
10 | COC(=O)c1cncc(/C=C/c2c(C)cc(O)cc2C)c1 | 2.01 | 0.01 | 0.82 | 2.47 | 5.13 | 4.41 | 25.6 | 3.34 | 16.1 | 0.36
11 | [O-][S+]1CCN(Cc2ccc(-c3ccc4ncnc(Nc5ccc(OCc6ccccc6)c(Cl)c5)c4c3)o2)CC1 | 2.17 | 1.29 | 2.1 | 2.37 | 5.78 | 1.69 | 5.98 | 0.13 | 8.54 | 0.59
12 | FC(F)(F)c1ccc(-c2nn3ncccc3c2-c2ccnc(Nc3ccc4c(c3)OCCO4)n2)cc1 | 11.2 | 4.98 | 6.4 | -0.41 | -0.13 | 6.66 | 10.9 | 6.24 | 9.7 | 6.43
13 | N#Cc1c(NC(=O)c2ccccc2F)sc2c1CCCC2 | 3.09 | 1.13 | 3.48 | -3.26 | -2.77 | -0.78 | -0.18 | -0.06 | 2.26 | -0.36
14 | COc1cc2ncnc(Nc3ccc(C)c(O)c3)c2cc1OC | 6.46 | 1.47 | 4.13 | 5.67 | 8.15 | 6.8 | 30.9 | 3.13 | 15.8 | 2.85
15 | NS(=O)(=O)c1ccc(NC=C2C(=O)Nc3ccc4ncsc4c32)cc1 | 60.7 | 21 | 58.7 | 62.7 | 94.4 | 9.09 | 39.2 | 3.84 | 18.1 | 14
16 | CCS(=O)(=O)c1ccc(OC)c(Nc2ncc(-c3cccc(OC)c3)o2)c1 | 2.05 | 0.15 | 1.64 | 2.89 | 11.4 | 4.25 | 17 | 1.44 | 10.6 | -0.52
17 | Cc1ccc(NC(=O)CC2CC2)cc1-c1ccc(C(=O)NCC2CC2)cc1 | 1.71 | 1 | -0.01 | 4.17 | 2.02 | 2.59 | 7.07 | 1.63 | 5.54 | -1.05
